Measurements: PubChem BioAssay AID485346 (Sanford-Burnham Center for Chemical Genomics, 2010)
Among all 330,000 compounds or so, about 10,000 (3%) were called active. What follows is part of a selection rich in actives, with near analogues and random picks from the rest. A number with no mark means an inactive call.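 How the source made its calls: active means inhibition of at least 50% at 8 µM in the primary screen; inactive means the rest.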

Biological target: Protein Mdm4 (Homo sapiens) + E3 ubiquitin-protein ligase Mdm2 (Homo sapiens) (UniProt O15151+Q00987)
Sequence (O15151 whole entry, looked up): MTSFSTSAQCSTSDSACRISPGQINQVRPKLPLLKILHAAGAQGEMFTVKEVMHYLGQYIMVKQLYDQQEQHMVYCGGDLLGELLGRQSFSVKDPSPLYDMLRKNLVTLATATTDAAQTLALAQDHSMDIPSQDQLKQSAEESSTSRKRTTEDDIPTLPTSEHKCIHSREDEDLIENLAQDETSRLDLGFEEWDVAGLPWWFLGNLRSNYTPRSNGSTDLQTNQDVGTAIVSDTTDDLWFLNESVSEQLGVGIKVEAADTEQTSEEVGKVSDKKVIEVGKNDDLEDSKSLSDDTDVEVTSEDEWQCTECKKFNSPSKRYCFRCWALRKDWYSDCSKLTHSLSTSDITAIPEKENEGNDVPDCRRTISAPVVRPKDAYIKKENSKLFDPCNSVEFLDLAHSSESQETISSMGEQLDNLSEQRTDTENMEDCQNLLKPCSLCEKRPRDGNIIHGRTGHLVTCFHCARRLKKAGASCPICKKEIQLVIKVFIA
Sequence (Q00987 whole entry, looked up): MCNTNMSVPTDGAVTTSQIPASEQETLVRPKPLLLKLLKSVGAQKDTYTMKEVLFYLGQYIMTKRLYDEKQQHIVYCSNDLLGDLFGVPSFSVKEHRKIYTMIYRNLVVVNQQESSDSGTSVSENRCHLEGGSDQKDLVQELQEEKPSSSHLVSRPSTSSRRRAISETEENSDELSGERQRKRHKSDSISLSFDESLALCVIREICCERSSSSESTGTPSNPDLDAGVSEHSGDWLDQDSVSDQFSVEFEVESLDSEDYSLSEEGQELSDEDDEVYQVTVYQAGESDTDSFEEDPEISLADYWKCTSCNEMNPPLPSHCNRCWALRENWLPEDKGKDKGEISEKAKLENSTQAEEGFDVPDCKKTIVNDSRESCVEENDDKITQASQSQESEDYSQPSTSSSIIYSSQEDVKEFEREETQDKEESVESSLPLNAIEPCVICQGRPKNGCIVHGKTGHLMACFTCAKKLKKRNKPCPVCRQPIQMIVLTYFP
Assay: disruptors of Mdm2/MdmX RING complex – cell-based, luminescence, split luciferase, SaOS-2, uHTS, primary screen (AID 485346)
Conditions: SaOS-2 split-luciferase Mdm2/MdmX complementation, at 8 µM, hits give high values

| Compound | inhibition |
| --- | --- |
| Cc1nc(C)c(C(=O)N(c2ccc(C)c(C)c2)C(C(=O)NCc2ccco2)c2ccccc2)s1 (configuration not stated) | -6.49% |
| CCCCNc1c(-c2ccc(OC)c(Sc3ccc(OC)cc3)c2)nc2ccc(Cl)cn12 | 41.1% |
| CCOC(=O)C1=C(NC(=S)NC(=O)c2ccccc2)c2ccccc2CC1(C)C | 51.4% (active) |
| COc1ccc(Cl)cc1C(=O)Nc1ccc(N(C)C(C)=O)cc1 | 1.34% |
| Cc1cc(C)c(S(=O)(=O)N2C=CC(C(F)(F)F)=NCC2)c(C)c1 | 17.6% |
| CC[C@]1(O)CC2CN(CCc3c([nH]c4ccccc34)[C@@](C(=O)OC)(c3cc4c(cc3OC)N(C=O)[C@H]3[C@@](O)(C(=O)OC)[C@H](OC(C)=O)[C@]5(CC)C=CCN6CC[C@]43[C@@H]65)C2)C1 (some centres not stated) | 67.5% (active) |
| Cn1nnnc1SCC(=O)Nc1sccc1C(N)=O | 0.655% |
| COc1ccc2sc(-c3ccc(S(C)(=O)=O)cc3)c(C#Cc3cncn3C)c2c1 | 69.9% (active) |
| COc1ccccc1N1CCN(S(=O)(=O)c2ccc(Cl)cc2)CC1 | 0.916% |
| CCOc1cc(/C=C/c2nc3ccccc3c(=O)[nH]2)cc(Br)c1OC | 69.3% (active) |
| COc1cccc(/C=C(/CC(=O)Nc2ccc(N3CCOCC3)cc2)c2nc3ccccc3s2)c1 | 18.2% |
| O=S(=O)(O)Oc1c[nH]c2ccccc12 | 12.5% |
| COc1ccccc1C1CC(=O)n2c(nc(-c3ccccc3)c2-c2ccccc2)S1 (configuration not stated) | -21.8% |
| Oc1ccc(-c2cccc(-c3ccc(O)cc3)c2)cc1 | -24.2% |
| COc1ccc(N2CCN(S(=O)(=O)CCNC(=O)C34CC5CC(CC(C5)C3)C4)CC2)cc1 | 17.2% |
| NS(=O)(=O)c1ccc(CNC(=O)c2cccc(S(=O)(=O)N3CCc4ccccc43)c2)cc1 | 27.6% |
| CC(C)c1ccccc1OCC(O)CN(CC(O)COc1cccc2ccccc12)C(C)C (configuration not stated) | 59.8% (active) |
| COc1ccccc1CC(=O)Nc1ccc([N+](=O)[O-])cc1OC | 19.7% |
| CCOCCn1c(-c2ccccc2)nc2ccccc21 | 21.2% |
| CCOC(=O)c1c(-c2ccc(-c3ccccc3)cc2)csc1NC(=O)CCC(=O)O | 9.19% |
| CC(=O)N1CCC(N(C(=O)Nc2ccc(Cl)cc2)C(C)C)CC1 | -29% |
| COc1ccc([C@@H]2[C@@H]3C(=O)N(C(C)(C)C)C(=O)[C@@H]3[C@]3(Cc4ccccc4)C(=O)N(c4cccc(Br)c4)C(=O)N23)cc1 | 37.8% |
| CCSc1nc(O)c(C(c2cccc(OC)c2)c2c(O)nc(SCC)[nH]c2=O)c(=O)[nH]1 | -27.3% |

| Compound | inhibition |
| --- | --- |
| O=[N+]([O-])c1ccccc1S(=O)(=O)Nc1cccc2cccnc12 | 94.5% (active) |
| N#CCc1ccc(OC(=O)c2cccnc2)cc1 | 12.8% |
| COc1ccc(NC(=O)c2sc3nc(C)nc(N4CCN(c5ccccn5)CC4)c3c2C)c(OC)c1 | 36.5% |
| O=C(Nc1cccc(Br)c1)c1ccc2snnc2c1 | -3.74% |
| O=C(NC(=O)N1CCSCC1)c1c(Cl)cccc1Cl | -31.4% |
| CN1C(=O)C2(OCCCO2)c2cc(Cl)ccc21 | 2.45% |
| COC(=O)c1c(NC(=O)COc2ccc(Cl)cc2Cl)sc2c1CC(C)(C)NC2(C)C | 100% (active) |
| CCn1cc(C(=O)N[C@@H](C)C(=O)NCCO)c(=O)c2cc3c(cc21)OCO3 | -4.24% |
| COc1ccccc1/C=N/Nc1nc(C)c(C(C)=O)s1 | -49.5% |
| COc1ccc(C(O)(C2CCCCC2)C(CN2CCCC2)c2ccccc2)cc1 (configuration not stated) | 33.8% |
| OCCCNC(c1ccccc1)c1ccc(O)cc1 (configuration not stated) | 4.25% |
| COCC1CCN(C(=O)C2CCC(=O)N(CC3CCCCC3)C2)CC1 (configuration not stated) | -3.42% |
| COC(=O)c1ccc(C)c(NC(=O)Cn2c(C)csc2=O)c1 | 26.8% |
| O=C(Oc1c(-c2ccco2)oc2ccccc2c1=O)c1cccnc1 | 56.6% (active) |
| O=C(C1CC1)N1N=C(c2ccc(Br)cc2)CC1(O)C(F)(F)F (configuration not stated) | -5.88% |
| C[C@@H](NC(=O)OC(C)(C)C)c1nnc(S(=O)(=O)Cc2ccccc2)o1 | 53.4% (active) |
| c1ccc(-c2cc(-c3ccccc3)[nH]n2)cc1 | -145% |
| COc1ccc(C2CC(c3cccs3)=NN2c2ccccc2)cc1 (configuration not stated) | -32.2% |
| CCC(c1nnnn1C1CCCC1)N(Cc1cccs1)Cc1cc2cccc(C)c2[nH]c1=O (configuration not stated) | 56.1% (active) |
| CC(=O)NCC(=O)N1CCC(n2nccc2NC(=O)CCCc2ccccc2)CC1 | -4.94% |
| COc1ccc(/C=C2\SC(=S)N(CCCC(=O)NC3CCCC3)C2=O)cc1OC | 42.6% |
| CCc1ccc(CN(C)C(C)C(=O)Nc2ccc(S(=O)(=O)N3CCCC3)cc2)cc1 (configuration not stated) | 20.1% |
| CCN(CC)c1ccc(NC(=O)CCc2nnc3ccc(N4CCCCC4)nn23)c(C)c1 | 15.3% |

| Compound | inhibition |
| --- | --- |
| OC(CNCC1CCCO1)Cn1c2ccc(Br)cc2c2cc(Br)ccc21 (configuration not stated) | 101% (active) |
| O=C1CCCC2=C1C(c1ccccc1)n1c(s/c(=C/c3cccc(F)c3)c1=O)=N2 (configuration not stated) | -4.28% |
| Cc1ccccc1NC(=O)Nc1ccccc1N1CCCCC1 | 2.88% |
| N#Cc1cccc(NC(=O)C2CCCN(C(=O)c3ccc(Cl)cc3)C2)c1 (configuration not stated) | 27.2% |
| Cc1ccc(C(C(=O)NCC2CCCO2)N(C(=O)c2snc(C(N)=O)c2N)c2ccc(C(C)C)cc2)o1 (configuration not stated) | -3.18% |
| CS(=O)(=O)c1ccc(-c2nnn(CC(=O)Nc3ccc4c(c3)OCCO4)n2)cc1 | 86.1% (active) |
| Nc1cccc2c1C(=O)N(Cc1nnc(-c3ccccc3Br)o1)C2=O | 2.07% |
| CCN(CC)CCCNC(=O)c1cc2c(=O)[nH]c3ccc(C)cc3c2s1 | 26.3% |
| COc1ccc(C2=NN(C(=O)c3ccccc3C(=O)O)C(c3ccccc3O)C2)cc1 (configuration not stated) | -30.7% |
| O=C1N[C@@H](c2ccccc2)COC(=O)[C@H](Cc2ccc(F)cc2)C/C=C\C[C@@H]1CC(=O)N(CCO)Cc1ccccc1 | 9.71% |
| Cc1nnc(N/N=C/C2CC=CCC2)[nH]c1=O (configuration not stated) | 12.6% |
| Cc1noc(C)c1CCC(=O)N1CCCC(CO)(Cc2ccccc2)C1 (configuration not stated) | -31.3% |
| CCc1ccc(OCC2c3cc(OC)c(OC)cc3CCN2C(C)=O)cc1 (configuration not stated) | 6.86% |
| Cc1c(Br)c([N+](=O)[O-])nn1CC(=O)Nc1sc2c(c1C(=O)OC(C)C)CCC(C)C2 (configuration not stated) | 23.2% |
| Cc1ccc(Nc2cc(=O)n(C3CCCCC3)c(=O)[nH]2)cc1C | 54.2% (active) |
| O=C(O)CCCn1c(=O)c2cccn2c2ccc(F)cc21 | 4.87% |
| CCCCn1ccnc1C(=O)c1cccc(S(=O)(=O)N2c3ccccc3CC2C)c1 (configuration not stated) | 55.3% (active) |
| CC(=O)Nc1ccc(NS(=O)(=O)c2ccc3c(c2)NC(=O)CC(=O)N3)cc1 | 9.58% |
| C=CCn1c(-c2ccc(Cl)cc2)ccc(C#N)c1=O | 1.15% |
| CCNC(=O)COC(=O)/C=C/c1c(C)nn(Cc2cccc(OC)c2)c1Cl | 11.4% |
| Cc1cccc(NS(=O)(=O)c2ccc(-c3cnc(C4CC4)o3)cc2)c1 | 65.1% (active) |
| CN(C)c1ccc(C=C2C(=O)OC3(CCCC3)OC2=O)cc1 | -3.25% |
| Cc1cc(=O)oc2cc(OCC3CC(c4ccccc4Cl)=NO3)ccc12 (configuration not stated) | 63.9% (active) |

| Compound | inhibition |
| --- | --- |
| CC1CCCCC12NC(=O)N(CC(=O)OCc1c(F)cccc1Cl)C2=O (configuration not stated) | 2.6% |
| O=[N+]([O-])/C=C/c1ccc2c(ccn2Cc2ccccc2)c1 | 95.5% (active) |
| Cc1ccc(Cn2nnc3c(=O)n(CC(=O)N4CCCCC4)cnc32)cc1 | 8.92% |
| CN(c1ccc2nc3ccccc3c(=O)n2n1)C1CCCCC1 | 90.5% (active) |
| Cc1ccc(NC(=O)CSc2cccc3cccnc23)c(C)c1 | 28.1% |
| CC1=C(C(=O)OCc2ccccc2)C(c2ccc(C(F)(F)F)cc2)NC(=O)N1CCCCCC(=O)O (configuration not stated) | 4.93% |
| CC(=O)c1c(OCC(=O)N(C)C2CCCCC2)ccc2c(C)cc(=O)oc12 | 4.3% |
| COc1ccc(C2=NN(c3nc4ccccc4s3)C(=O)C2)cc1 | 1.88% |
| CCOc1ccc(NC(=O)CSc2nncn2C)cc1 | 6.1% |
| CC[C@@H]1CCCCc2ccccc2[C@@H](C(=O)C[C@H](O)CC(C)=O)OC1=O | 33% |
| COc1ccc(-c2c(C)cc3oc(=O)cc(-c4ccccc4)c3c2C)cc1F | 2.64% |
| Cc1c(Br)c([N+](=O)[O-])nn1C(C)C(=O)Nc1nccs1 (configuration not stated) | 9.97% |
| OCC[C@H]1C[C@H](O)[C@@H](O)[C@]2(Cc3ccccc3CO2)O1 | -20.7% |
| O=c1oc2ccccc2c(NC2CCCCC2)c1NS(=O)(=O)c1ccc(Cl)cc1 | 14.1% |
| O=C1NC[C@@H](c2ccccc2)OC(=O)[C@H](Cc2ccc(F)cc2)CC/C=C/C[C@H]1CC(=O)N(CCO)Cc1ccccc1 | 59.7% (active) |
| CCCOc1cccc(C(=O)Nc2nnn(CCC)n2)c1 | -17.9% |
| COc1ccc(NC(=O)CN(C)C(=O)c2cc(-c3ccc(C)o3)nc3ccccc23)cc1 | 30.3% |
| CCCCCCSc1ccc(-c2nc3ccc(Cl)cn3c2NCc2ccccc2)cc1 | -24.5% |
| COc1ccc(NC(=O)CSCc2ccc([N+](=O)[O-])cc2)cc1OC | 22.2% |
| COC(=O)c1cccc(N(CC(=O)NCC2CCCO2)C(=O)CCC(=O)Nc2cc(C)on2)c1 (configuration not stated) | 5.29% |
| Cc1nn(Cc2ccccc2)c(C)c1C(=O)NCCN1C(=O)S/C(=C\c2ccc(F)cc2)C1=O | 26.7% |
| Cn1nccc1NS(=O)(=O)c1ccc(F)cc1 | -11.5% |
| Nc1nnc2c(C(F)(F)F)nc3ccccc3n12 | -2.03% |
